Laboratory results taken from PubChem BioAssay (Tox21).
Records with an inconclusive call do not appear. A call without a number means that no potency is given here. Calls of active or inactive are those of the source. The call rests on the fitted dose curve; in most records, active means well fitted cell-killing curve with a large enough effect in the repeat runs; inconclusive means weak or mixed curves, or effect the other way; inactive means flat fitted curve, though single readings scatter.

Key:
[1] = cAMP Responsive Elements (CRE) small molecule antagonists, cell-based qHTS assay: qHTS cell viability counter screen (AID 2060913); further: nearly all actives have a fitted effect of over 40% in size
How it was run: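 Cytotoxicity counter screen multiplexed with the CRE-bla antagonist read: HEK293T cells in DMEM with dialyzed FBS and 25 mM HEPES were treated 3 hrs under 0.25 uM final NKH477, then viability measured by CellTiter-Glo luminescence.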

[2] = cAMP Responsive Elements (CRE) small molecule agonists, cell-based qHTS assay: qHTS cell viability counter screen (AID 2060914);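 further: viability read after 3 h of compound exposure; nearly all actives have a fitted effect of over 50% in size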
How it was run: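 Cells are seeded and incubated 18 h, treated with compounds in DMSO for 3 h, read for the bla reporter, then given CellTiter-Glo; luminescence is measured after 30 min at room temperature.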

| SMILES | Potency [1] | Potency [2] |
| --- | --- | --- |
| Cc1ccc(S(=O)(=O)NCl)cc1 | inactive | inactive |
| Nc1ccc([N+](=O)[O-])c(C(F)(F)F)c1 | inactive | inactive |
| O=S1(=O)CC=CC1 | inactive | inactive |
| CC(=O)/C=C/c1ccco1 | inactive | inactive |
| Cc1cc2c(OCC(CNC(C)(C)C)OC(=O)c3ccccc3)cccc2[nH]1 (configuration not stated) | inactive | inactive |
| CCCc1c2oc(C(=O)O)cc(=O)c2cc2c(=O)cc(C(=O)O)n(CC)c12 | inactive | inactive |
| O=Cc1ccc(Cl)c(Cl)c1 | inactive | inactive |
| CN1CCN2c3ccccc3Cc3ccccc3C2C1 (configuration not stated) | inactive | inactive |
| C=C[Si](OC(=C)C)(OC(=C)C)OC(=C)C | inactive | inactive |
| CC/C=C\CCOC(=O)CC | inactive | inactive |
| OCC(CO)(CO)CO | inactive | inactive |
| c1ccc(Oc2ccccc2)cc1 | inactive | inactive |
| O=C(O)c1nc(Cl)c(Cl)c(Cl)c1Cl | inactive | inactive |
| O=C1NCCN1CCO | inactive | inactive |
| C#C[C@]1(O)CC[C@H]2[C@@H]3CCc4cc(O)ccc4[C@H]3CC[C@@]21C | inactive | inactive |
| O=C(O)c1ccccc1NCCc1ccccc1 | inactive | inactive |
| Oc1ccc(C(c2ccc(O)cc2)C(Cl)(Cl)Cl)cc1 | inactive | inactive |
| C#C[C@]1(O)CC[C@H]2[C@@H]3CCC4=CC(=O)CC[C@@H]4[C@H]3CC[C@@]21C | inactive | inactive |
| O=C(O)c1ccc(S(=O)(=O)N(Cl)Cl)cc1 | inactive | inactive |
| CC/C=C\CCCCCO | inactive | inactive |
| O=C(NCCO[N+](=O)[O-])c1cccnc1 | inactive | inactive |
